PubChem BioAssay (EPA / NIEHS)
Where a structure was tested more than once in an assay, its records may differ in their call. Calls of active or inactive are those of the source. How the source made its calls: active means hit-call score of the fitted dose curve at least 0.9, where 1 is the maximum; inactive means score below 0.9.

Experiments:
[1] = read-out: urokinase Plasminogen Activator (uPA), PLAU (gene 5328); test: BSK_BF4T_uPA: BioMAP Diversity Plus: BF4T Assay for urokinase Plasminogen Activator (uPA) Biomarker Activity (AID 2284275); conditions: primary human bronchial epithelial cells with fibroblasts
How it was run: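 Co-culture of human bronchial epithelial cells and dermal fibroblasts; uPA quantified by ELISA 24 hours after dosing, fitted relative to DMSO. Parallel SRB total-protein staining assessed overt cytotoxicity.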

[2] = read-out: Matrix Metallopeptidase 9 (MMP9), MMP9 (gene 4318); test: BSK_BF4T_MMP9: BioMAP Diversity Plus: BF4T Assay for Matrix Metallopeptidase 9 (MMP9) Biomarker Activity (AID 2284276); conditions: primary human bronchial epithelial cells with fibroblasts
How it was run: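 Co-culture of human bronchial epithelial cells and dermal fibroblasts dosed for 24 h; MMP-9 quantified by ELISA and fitted upward versus DMSO. Cytotoxicity monitored in parallel cultures by SRB total-protein staining at the biomarker time point.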

[3] = read-out: Interleukin-8 (IL8), CXCL8 (gene 3576); test: BSK_IMphg_IL8: BioMAP Diversity Plus: IMphg Assay for Interleukin-8 (IL8) Biomarker Activity (AID 2284277); conditions: primary human endothelial cells with macrophages
How it was run: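 Co-culture of human venular endothelial cells and macrophages exposed to chemicals for 24 h; IL-8 quantified by ELISA and compared against the DMSO baseline, with SRB total-protein staining in parallel cultures for cytotoxicity.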

[4] = read-out: Intercellular Adhesion Molecule 1 (ICAM1), ICAM1 (gene 3383); test: BSK_BE3C_ICAM1: BioMAP Diversity Plus: BE3C Assay for Intercellular Adhesion Molecule 1 (ICAM1) Biomarker Activity (AID 2284278); conditions: primary human bronchial epithelial cells;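 further: cell-surface ICAM-1 protein level quantified by ELISA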
How it was run: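 Primary human bronchial epithelial cells in BE3C system, 24 h after chemical dosing; cell-surface ICAM-1 measured by ELISA relative to DMSO. Parallel SRB staining (0.1% SRB after 10% TCA fixation, read at 560 nm) assessed cytotoxicity.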

[5] = read-out: Interferon-inducible T-cell alpha chemoattractant (ITAC), CXCL11 (gene 6373); test: BSK_BE3C_ITAC: BioMAP Diversity Plus: BE3C Assay for Interferon-inducible T-cell alpha chemoattractant (ITAC) Biomarker Activity (AID 2284279); conditions: primary human bronchial epithelial cells
How it was run: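 Steps: dose human bronchial epithelial cells with chemical; incubate 24 h; measure I-TAC by ELISA; fit endpoint in positive direction against DMSO control. Cytotoxicity was checked in parallel cultures by SRB staining at harvest.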

[6] = read-out: Interleukin-8 (IL8), CXCL8 (gene 3576); test: BSK_BE3C_IL8: BioMAP Diversity Plus: BE3C Assay for Interleukin-8 (IL8) Biomarker Activity (AID 2284280); conditions: primary human bronchial epithelial cells
How it was run: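 IL-8 signal gain, normalised to DMSO vehicle, was scored after a 24 h chemical exposure of primary human bronchial epithelial cells, with detection by ELISA.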

[7] = read-out: Epidermal growth factor receptor (EGFR), EGFR (gene 1956); test: BSK_BE3C_EGFR: BioMAP Diversity Plus: BE3C Assay for Epidermal growth factor receptor (EGFR) Biomarker Activity (AID 2284281); conditions: primary human bronchial epithelial cells
How it was run: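 Compound is added to human bronchial epithelial cells, cells incubate 24 h, then EGFR is detected by ELISA. Values reflect positive-direction fitting relative to DMSO.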

[8] = read-out: KRT18 (gene 3875); test: BSK_BE3C_Keratin818: BioMAP Diversity Plus: BE3C Assay for Keratin 818 Biomarker Activity (AID 2284282); conditions: primary human bronchial epithelial cells
How it was run: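 Primary human bronchial epithelial cells treated 24 h; Keratin 8/18 quantified by ELISA, fit relative to DMSO. Cytotoxicity tracked in parallel cultures by sulforhodamine B total-protein staining.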

[9] = read-out: Matrix Metallopeptidase 9 (MMP9), MMP9 (gene 4318); test: BSK_BE3C_MMP9: BioMAP Diversity Plus: BE3C Assay for Matrix Metallopeptidase 9 (MMP9) Biomarker Activity (AID 2284283); conditions: primary human bronchial epithelial cells
How it was run: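 MMP9 is measured by ELISA after a 24 h compound exposure of primary human bronchial epithelial cultures. Parallel SRB staining gives overt cytotoxicity. Values fitted in the positive direction against DMSO.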

[10] = read-out: Plasminogen activator inhibitor-1 (PAI1), SERPINE1 (gene 5054); test: BSK_CASM3C_PAI1: BioMAP Diversity Plus: CASM3C Assay for Plasminogen activator inhibitor-1 (PAI1) Biomarker Activity (AID 2284284); conditions: primary human coronary artery smooth muscle cells;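 further: PAI-1 protein level measured by ELISA 24 h after dosing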
[11] = read-out: Vascular cell adhesion molecule 1 (VCAM1), VCAM1 (gene 7412); test: BSK_IMphg_VCAM1: BioMAP Diversity Plus: IMphg Assay for Vascular cell adhesion molecule 1 (VCAM1) Biomarker Activity (AID 2284286); conditions: primary human endothelial cells with macrophages
How it was run: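 Human venular endothelial cells co-cultured with macrophages; VCAM-1 quantified by ELISA 24 h after dosing, fitted in the positive direction against DMSO. Cytotoxicity was checked in parallel cultures by SRB total-protein staining (0.1% SRB after 10% TCA fixation, 560 nm).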

[12] = read-out: CD40, CD40 (gene 958); test: BSK_IMphg_CD40: BioMAP Diversity Plus: IMphg Assay for CD40 Biomarker Activity (AID 2284288); conditions: primary human endothelial cells with macrophages
How it was run: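 Venular endothelial cells co-cultured with macrophages (human primary), CD40 measured by ELISA 24 h after dosing. Positive-direction fit vs DMSO baseline; cytotoxicity tracked by SRB total-protein staining in parallel cultures.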

[13] = read-out: TIMP metallopeptidase inhibitor 2 (TIMP2), TIMP2 (gene 7077); test: BSK_hDFCGF_TIMP2: BioMAP Diversity Plus: hDFCGF Assay for TIMP metallopeptidase inhibitor 2 (TIMP2) Biomarker Activity (AID 2284289); conditions: primary human foreskin fibroblasts
How it was run: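 Primary human foreskin fibroblasts in the hDFCGF system, dosed for 24 h; TIMP-2 level measured by ELISA, fitted in the positive direction against DMSO; cytotoxicity checked in parallel by sulforhodamine B total protein staining.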

[14] = read-out: Interleukin-1 alpha (IL1a), IL1A (gene 3552); test: BSK_IMphg_IL1a: BioMAP Diversity Plus: IMphg Assay for Interleukin-1 alpha (IL1a) Biomarker Activity (AID 2284290); conditions: primary human endothelial cells with macrophages
How it was run: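 Human venular endothelial cells co-cultured with macrophages, IMphg system. IL-1α is measured by ELISA 24 h after dosing and fitted in the positive direction against DMSO. Cytotoxicity is assessed by SRB staining of parallel cultures.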

[15] = read-out: E-selectin (Homo sapiens) (UniProt P16581); test: BSK_IMphg_ESelectin: BioMAP Diversity Plus: IMphg Assay for Eselectin Biomarker Activity (AID 2284291); conditions: primary human endothelial cells with macrophages
How it was run: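 Human venular endothelial cell–macrophage co-culture, E-selectin measured by ELISA 24 h after chemical dosing. Signal fitted in the positive direction against DMSO as negative control and baseline.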

[16] = BSK_IMphg_SRB: Viability Assessment in the BioMAP Diversity Plus: IMphg Assay (AID 2284292); conditions: primary human endothelial cells with macrophages;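 further: measured one day after compound addition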
How it was run: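 Human venular endothelial cells with macrophages, 24 h after chemical dosing; total protein by 0.1% SRB staining after 10% TCA fixation, read at 560 nm. Positive-direction fitting versus DMSO baseline.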

[17] = read-out: Macrophage colony-stimulating factor (MCSF), CSF1 (gene 1435); test: BSK_IMphg_MCSF: BioMAP Diversity Plus: IMphg Assay for Macrophage colony-stimulating factor (MCSF) Biomarker Activity (AID 2284293); conditions: primary human endothelial cells with macrophages
How it was run: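 Co-culture of human venular endothelial cells and macrophages, 24 hours of chemical exposure. M-CSF quantified by ELISA, with parallel SRB total-protein staining for cytotoxicity; activity fitted relative to DMSO.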

[18] = read-out: Interleukin-10 (IL10), IL10 (gene 3586); test: BSK_IMphg_IL10: BioMAP Diversity Plus: IMphg Assay for Interleukin-10 (IL10) Biomarker Activity (AID 2284294); conditions: primary human endothelial cells with macrophages
How it was run: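 Human venular endothelial cells cocultured with macrophages, dosed 24 h; IL-10 measured by ELISA, activity relative to DMSO. Cytotoxicity assessed in parallel cultures by sulforhodamine B total-protein staining.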

Measured: AC50

Sequence of E-selectin (Homo sapiens) (P16581 whole entry, looked up): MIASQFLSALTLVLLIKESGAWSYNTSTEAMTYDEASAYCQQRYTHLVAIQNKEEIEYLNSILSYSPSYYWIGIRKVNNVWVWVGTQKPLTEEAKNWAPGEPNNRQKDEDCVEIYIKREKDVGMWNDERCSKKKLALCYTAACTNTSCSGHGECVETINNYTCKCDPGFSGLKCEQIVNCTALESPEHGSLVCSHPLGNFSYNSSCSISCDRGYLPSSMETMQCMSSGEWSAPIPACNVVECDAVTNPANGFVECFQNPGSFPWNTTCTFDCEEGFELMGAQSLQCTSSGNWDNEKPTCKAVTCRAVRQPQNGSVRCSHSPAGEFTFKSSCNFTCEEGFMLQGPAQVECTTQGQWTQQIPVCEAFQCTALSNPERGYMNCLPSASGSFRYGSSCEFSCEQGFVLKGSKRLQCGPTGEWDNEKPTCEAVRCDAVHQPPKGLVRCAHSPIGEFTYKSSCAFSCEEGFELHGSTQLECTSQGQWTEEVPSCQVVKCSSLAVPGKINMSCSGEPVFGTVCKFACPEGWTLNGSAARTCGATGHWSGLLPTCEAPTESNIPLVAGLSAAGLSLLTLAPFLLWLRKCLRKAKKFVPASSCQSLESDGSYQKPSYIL

FC(F)(Br)C(F)(F)C(F)(F)C(F)(F)C(F)(F)C(F)(F)Br
inactive: [1] | [2] | [3] | [4] | [5] | [6] | [7] | [8] | [9] | [10] | [11] | [12] | [13] | [14] | [15] | [16] | [17]

FC(F)(F)C(F)(F)C(F)(F)C(F)(F)C(F)(F)C(F)(F)C(F)(F)C(F)(F)CCS
inactive: [1] | [2] | [3] | [4] | [5] | [6] | [7] | [8] | [9] | [10] | [11] | [12] | [13] | [14] | [15] | [16] | [17]
active: [13] 24.5 nM

OCCCC(F)(F)C(F)(F)C(F)(F)F
inactive: [1] | [2] | [3] | [4] | [5] | [6] | [7] | [8] | [9] | [10] | [11] | [12] | [14] | [15] | [16] | [17] | [18]
